Source: PubChem BioAssay (National Center for Advancing Translational Sciences (NCATS))
Sampled rows, rich in hits. Any-hit rate of the full collection: about 6%.
PLK1 PBD inh = qHTS for Inhibitors of PLK1-PDB (polo-like kinase 1 - polo-box domain): Primary Screen. Plk1 PBD binding of FITC phosphopeptide, fluorescence polarization. 360,000 tested, 2.8% active. Potency, µM, inactives show max response, negative = inhibition, actives largely listed as inhibitors. Serine/threonine-protein kinase PLK1 (Homo sapiens), P53350; further: series mostly up to about 57 µM; nearly all actives have a fitted effect of over 65% in size
Tau fibril FP = qHTS for Inhibitors of Tau Fibril Formation, Fluorescence Polarization | 280,000 tested, 0.39% active | Microtubule-associated protein tau (Homo sapiens), P10636 | Potency, µM (top dose mostly 57.7 µM), without a hit: top-dose activity, negative = inhibition, most hits filed as inhibitors | K18 P301L tau heparin fibrillization, Alexa594 FP, 6 h; further: nearly all actives have a fitted effect of over 55% in size
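Recombinant K18 P301L […], labeled with Alexa 594 at 0.24 uM over 15 uM unlabeled; heparin inducer 20 uM final; 37 C, 6 hr; FP endpoint.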
Tau fibril ThT = qHTS for Inhibitors of Tau Fibril Formation, Thioflavin T Binding; AID 1460, 2008; recombinant tau K18 P301L, heparin-induced fibrillization, ThT fluorescence; Microtubule-associated protein tau (Homo sapiens), P10636; 270,000 tested, 2.1% active; Potency, µM (titrated, usually from 57.4 µM), inactives show at the highest dose activity, negative = inhibition, hits mostly inhibitors; further: nearly all actives have a fitted effect of over 55% in size
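Using a mix of unlabeled (15 uM) and Alexa 594-labeled (0.24 uM) tau K18 P301L, heparin-triggered fibrillization over 6 hr at 37 C was scored by ThT fluorescence.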
VDR inh = Inhibitors of the vitamin D receptor (VDR): qHTS. Potency, µM, inactives show max response, negative = inhibition, hits mostly inhibitors. Vitamin D3 receptor (Homo sapiens), P11473. 400,000 tested, 0.93% active. AID 504847, 2011. VDR-SRC2-3 peptide fluorescence polarization, 2 h
Target sequence (P11473 whole entry, looked up): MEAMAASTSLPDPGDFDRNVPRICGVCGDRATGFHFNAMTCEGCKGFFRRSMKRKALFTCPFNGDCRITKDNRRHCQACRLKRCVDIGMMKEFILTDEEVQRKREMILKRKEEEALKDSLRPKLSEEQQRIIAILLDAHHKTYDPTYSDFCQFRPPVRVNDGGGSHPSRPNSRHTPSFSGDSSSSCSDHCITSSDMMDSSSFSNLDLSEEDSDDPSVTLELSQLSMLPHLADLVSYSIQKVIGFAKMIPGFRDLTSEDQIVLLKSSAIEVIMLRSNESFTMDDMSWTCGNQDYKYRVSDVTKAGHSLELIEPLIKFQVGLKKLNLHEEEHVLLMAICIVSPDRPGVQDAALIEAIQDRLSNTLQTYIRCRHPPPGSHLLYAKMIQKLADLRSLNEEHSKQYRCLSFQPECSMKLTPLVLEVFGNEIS
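Measured by FP: displacement of SRC2-3 coactivator peptide from VDR by library compounds, following a two-hour ambient incubation.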
Tau fluor counter = Counterscreen qHTS for Inhibitors of Tau Fibril Formation, Fluorescence Polarization; 280,000 tested, 0.93% active; Potency, µM (highest dose often 57.7 µM), inactives show at the highest dose activity change, negative = decrease; AID 1463, 2008; tau K18 P301L Alexa594 fluorescence, heparin fibrillization; further: nearly all actives have a fitted effect of over 55% in size
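Human tau K18 P301L (15 uM unlabeled, 0.24 uM Alexa 594-labeled) in 100 mM sodium acetate pH 7 with 20 uM heparin, 6 hr at 37 C. ThT 30 uM added, 1 hr ambient; Alexa 594 FP and total fluorescence read at 555/632 nm.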
Sfp PPTase inh = qHTS Assay for Inhibitors of Bacillus subtilis Sfp phosphopantetheinyl transferase (PPTase). 4'-phosphopantetheinyl transferase ffp (Bacillus subtilis), Q9F4F7. Biochemical Sfp PPTase activity, qHTS. Potency, µM, for the others: largest response in the series, negative = inhibition, most hits filed as inhibitors. 310,000 tested, 3.5% active;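 further: the enzyme is Sfp with the accession as filed and its product quenches rhodamine fluorescence; 0% = enzyme reaction without inhibitor and -100% = no enzyme wells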
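After 15 min at room temperature with compound, 15 nM Sfp received 5 uM rhodamine-CoA plus 12.5 uM BHQ-2-ybbR (50 mM Hepes pH 7.6, 10 mM MgCl2). Rate came from the fluorescence difference over 30 min, ex 525/em 598 nm.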
* marks the source's active call; other numbers are inactive results; ? = inconclusive; / = no result shown; [ ] = another dose, or the depositor's remark. The call rests on the fitted dose curve; in most records, active means well fitted curve in the direction sought with a large enough effect; inconclusive means small, poorly fitted or top-dose-only effect, or another doubt; inactive means no such curve, though single readings can be large; an effect the other way counts as inactive or inconclusive. Unless noted, on the % scale 0 is the no-effect control and ±100 the full control effect; potency means the concentration at half of the fitted maximal effect.

SMILES	PLK1 PBD inh	Tau fibril FP	Tau fibril ThT	VDR inh	Tau fluor counter	Sfp PPTase inh
O=C(O)c1ccccc1SCc1cn2cc(Br)ccc2n1	-11%	3%	-2%	-21%	3%	-13%
CC(=O)Nc1ccc(S(=O)(=O)NNC(=S)NCC2CCCO2)cc1 (centres undefined)	-4%	/	/	-2%	/	56µM*
CC1CCCN(S(=O)(=O)c2cccc(C(=O)OCC(=O)N(C)Cc3c(F)cccc3Cl)c2)C1 (centres undefined)	-3%	/	/	9%	/	/
Cc1ccc(C)n1-c1sccc1C(=O)O	3.8µM*	?	32µM*	31%	-25%	50µM*
CCc1n[nH]c(=S)n1/N=C/c1ccc(N(CC)CC)cc1	-12%	2%	?	-15%	-29%	-33%
CN(Cc1cn(-c2ccccc2)nc1-c1cc2ccccc2o1)C(=O)CCC(=O)O	4.2µM*	-4%	9%	79µM*	7%	16%
CCN(CC)c1ccc(SS(=O)(=O)O)cc1	6.7µM*	?	?	79µM*	-24%	45µM*
COC(=O)c1c(-c2ccco2)csc1NC(=O)C1CC=CCC1C(=O)O (centres undefined)	-6%	-4%	-4%	-5%	-7%	13µM*
CCc1ccc(S(=O)(=O)c2nnn3c2nc(Nc2ccc(F)cc2)c2cc(Cl)ccc23)cc1	/	14µM*	-1%	5%	?	/
CCC1(CC)C(=O)C2=C3C1[C@H](C(=O)OC)CC(C(=O)OC)C[C@H]3[C@H]1C(=O)N(C)C(=O)[C@H]1[C@H]2C (some centres undefined)	/	/	/	12%	/	7%
Cc1cc(C)n2c(Nc3cccc(C(F)(F)F)c3)c(-c3ccsc3)nc2n1	/	4%	-16%	-14%	-27%	/
CC1(C(=O)NS(=O)(=O)c2cccc(F)c2)CCN1C(=O)CCc1ccccc1 (centres undefined)	1%	/	/	/	/	/
O=C(Oc1ccccc1C(=O)O)c1ccccc1O	/	-6%	-2%	-3%	-5%	9%
CCOC(=O)c1c(NC(=O)C2=C(C)NC(=S)NC2c2ccc(C)cc2)sc(C)c1C (centres undefined)	?	-8%	-1%	-23%	-6%	20µM*
Cc1ccc(-c2nn(-c3cccc(F)c3)cc2CN(Cc2nccn2C)C(C)C)o1	-12%	-4%	-13%	14%	-5%	40µM*
O=C(Nc1cccnc1)Nc1ccccc1Cl	-3%	0%	0%	-12%	-4%	-16%
Oc1c(Br)cc(Br)cc1C=NCc1ccc(F)cc1	?	?	20µM*	-6%	-7%	-48%
CC1CC(=O)C2=C(C1)Nc1nc3ccccc3n1C2c1cccnc1 (centres undefined)	-14%	-5%	-10%	-17%	-6%	-9%
COC(=O)NC(c1cccc(C)c1)[C@]1(C(C)=O)CCOC1=O (some centres undefined)	/	6%[11.6 µM]	-11%[11.5 µM]	/	7%[11.6 µM]	2%
O=C1c2cccc3cc([N+](=O)[O-])cc(c23)C(=O)N1/N=C/c1ccc(O)cc1O	-25%	-10%	?	-18%	13µM*[quencher]	-13%
Cc1nn(-c2cccc(C(F)(F)F)c2)c(Cl)c1/C=N/Nc1cccc(C(=O)O)c1	24µM*	-1%	?	?	?	-15%
Cc1cccc(N2C(=O)C3CCCN3C2=S)c1 (centres undefined)	13µM*	/	/	20%	/	-15%
